The values below come from PubChem BioAssay.

Assay [1] in a line: small molecules captured by biotinylated probe aFSTL3 – biochemical, small-molecule microarray, fluorescence 635/667, stem cell growth factor project, primary screen (AID 1064).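 Also: measures binding of the biotinylated anti-FSTL3 antibody to printed compounds.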 The note with it: higher = more signal.
Assay [2] in a line: binders from COS7 lysate, DM2A8 probe, primary screen, torsin A project, cell lysate, small-molecule microarray, fluorescence 635/667 (AID 1065). As to conditions: higher = more signal, COS7 lysate expressing mutant human TOR1A.
Assay [3] can be described thus: small molecules captured by biotinylated probe aFGF2 – biochemical, small-molecule microarray, fluorescence 635/667, stem cell growth factor project, primary screen (AID 1067).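 Also: measures binding of biotinylated aFGF2 protein to printed compounds on slides; z-score merges feature fluorescence and signal-to-noise across triplicate slides.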 The note with it: higher = more signal.
Assay [4] can be described thus: small molecules captured by biotinylated probe aFGF10 – biochemical, small-molecule microarray, fluorescence 635/667, stem cell growth factor project, primary screen (AID 1071).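 Also: score merges 667 nm spot intensity and signal to noise from triplicate slides.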 As to conditions: higher = more signal.
Assay [5] concerns the target Neurogenic locus notch homolog protein 2 (Homo sapiens) (UniProt Q04721). The assay can be described thus: small molecules binding Notch2 protein – biochemical, small-molecule microarray, 635 nm fluorescence, stem cell growth factors, primary screen (AID 1073). As to conditions: higher = more signal.
The target in assay [6] is Pro-neuregulin-1, membrane-bound isoform (Homo sapiens) (UniProt Q02297). The assay can be described thus: small molecules binding neuregulin-1 protein – biochemical, small-molecule microarray, fluorescence 635/667, psychiatric disease protein project, primary screen (AID 1075).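 Also: score combines 667 nm spot fluorescence with signal to noise.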 The note with it: NRG1 binding, 635 nm fluorescence, higher = more signal.
Assay [7] concerns Neuregulin-1 EGF-like domain. Description: small molecules binding NRG1 EGF domain – biochemical, small-molecule microarray, 635 nm fluorescence, primary screen (AID 1081).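 Also: binding of the protein to compounds printed on small-molecule microarray slides.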 As to conditions: higher = more signal.
Assay [8] is described as follows: FRG1 expression reporter modulators in myotubes – cell-based, C2C12 myotubes, firefly/Renilla luciferase, luminescence, FRG1 inhibition for FSHD, primary screen (AID 1084). As to conditions: FRG1 promoter luciferase, higher = more signal, called active from +8 up or from −8 down.
Assay [9] in a line: small molecules captured by biotinylated probe aFST – biochemical, small-molecule microarray, fluorescence 635/667, stem cell growth factor project, primary screen (AID 1086).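 Also: score merges 667 nm fluorescence with signal-to-noise of each printed compound spot.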 As to conditions: higher = more signal.
Assay [10] can be described thus: binders of probe aHhip on microarray, primary screen, stem cell growth factor project, biochemical, small-molecule microarray, fluorescence 635/667 (AID 1087).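 Also: score merges spot fluorescence at 667nm with spot signal to noise ratio.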 The note with it: higher = more signal.
Assay [11] deals with PRMT1 (protein arginine N-methyltransferase 1). The assay can be described thus: small molecules binding arginine methyltransferase PRMT1 – biochemical, small-molecule microarray, 635 nm fluorescence, primary screen (AID 1088).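 Also: binding of Prmt1 protein to compounds spotted on small-molecule microarray slides.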 As to conditions: higher = more signal.
Assay [12] can be described thus: growth effects on S. cerevisiae YJM789 – YJM789 clinical isolate, OD600, 24 h, basal, primary screen (AID 1089).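 Also: growth of clinical yeast isolate S. cerevisiae YJM 789 seeded 1000 cells per well; test concentration not given here.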 As to conditions: higher = more signal, called active from +8 up or from −8 down.
A short description of assay [13]: S. pombe growth modifiers, basal conditions – strain 972, OD600, 24 h, no modulator, primary screen (AID 1090).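 Also: basal condition with compound alone and no growth modifier present; test concentration not given here.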 The note with it: S. pombe 972 growth, higher = more signal, called active from +8 up or from −8 down.
Assay [14] can be described thus: budding yeast growth modifiers under rapamycin – strain BY4716, OD600, 96 h, primary screen (AID 1091). Also: test concentration not given here. The note with it: S. cerevisiae BY4716 + rapamycin, higher = more signal, called active from +8 up or from −8 down.
For assay [15], the target named is Torsin-1A-interacting protein 2 (Homo sapiens) (UniProt Q8NFQ8). The assay can be described thus: small molecules binding lysate-expressed LULL1 – cell lysate, human LULL1 lysate, 635/667 nm fluorescence, primary screen (AID 1092).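 Also: probe is lysate of COS7 cells overexpressing human LULL1; score merges per-feature 667 nm fluorescence with signal-to-noise.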 The note with it: small-molecule microarray, hLULL1 lysate binding, 635 nm fluorescence; higher = more signal.
Assay [16] in a line: optical density change of DRC41 E. coli – strain DRC41, OD650, 24 h, E. coli filamentation project, primary screen (AID 1093).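 Also: MC1000 strain lacking acrAB efflux and sulA so SOS filamentation is blocked; test concentration not given here.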 The note with it: E. coli DRC41 growth, higher = more signal, called active from +8 up or from −8 down.
Assay [17] is described as follows: probe aLefty2 binding to arrayed compounds – biochemical, biotinylated probe, 635/667 nm fluorescence, primary screen (AID 1094).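 Also: score merges spot fluorescence near 667 nm with spot signal-to-noise ratio.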 As to conditions: small-molecule microarray, higher = more signal.
The subject of assay [18] is Noggin (protein binding on small-molecule microarray). Description: small molecules binding Noggin protein – biochemical, 635/667 nm fluorescence, primary screen (AID 1095).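 Also: score merges 667 nm feature fluorescence with signal to noise over triplicate slides.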 The note with it: 635 nm fluorescence, higher = more signal.
Assay [19] has as its target Neurogenic locus notch homolog protein 3 (Homo sapiens) (UniProt Q9UM47). The assay can be described thus: small molecules binding NOTCH3 protein – biochemical, 635/667 nm fluorescence, primary screen (AID 1096). The note with it: small-molecule microarray, 635 nm fluorescence, higher = more signal.
Assay [20] is described as follows: probe aEGFR binding to arrayed compounds – biochemical, biotinylated probe, 635/667 nm fluorescence, primary screen (AID 1097).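 Also: probe is a biotinylated anti-EGFR antibody binding compounds printed on slides; score combines fluorescence near 667 nm and signal to noise of each spot.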 As to conditions: small-molecule microarray, higher = more signal.

Active and inactive are the calls of the source.

Chain of Neurogenic locus notch homolog protein 3 (Homo sapiens) (Q9UM47 whole entry, looked up): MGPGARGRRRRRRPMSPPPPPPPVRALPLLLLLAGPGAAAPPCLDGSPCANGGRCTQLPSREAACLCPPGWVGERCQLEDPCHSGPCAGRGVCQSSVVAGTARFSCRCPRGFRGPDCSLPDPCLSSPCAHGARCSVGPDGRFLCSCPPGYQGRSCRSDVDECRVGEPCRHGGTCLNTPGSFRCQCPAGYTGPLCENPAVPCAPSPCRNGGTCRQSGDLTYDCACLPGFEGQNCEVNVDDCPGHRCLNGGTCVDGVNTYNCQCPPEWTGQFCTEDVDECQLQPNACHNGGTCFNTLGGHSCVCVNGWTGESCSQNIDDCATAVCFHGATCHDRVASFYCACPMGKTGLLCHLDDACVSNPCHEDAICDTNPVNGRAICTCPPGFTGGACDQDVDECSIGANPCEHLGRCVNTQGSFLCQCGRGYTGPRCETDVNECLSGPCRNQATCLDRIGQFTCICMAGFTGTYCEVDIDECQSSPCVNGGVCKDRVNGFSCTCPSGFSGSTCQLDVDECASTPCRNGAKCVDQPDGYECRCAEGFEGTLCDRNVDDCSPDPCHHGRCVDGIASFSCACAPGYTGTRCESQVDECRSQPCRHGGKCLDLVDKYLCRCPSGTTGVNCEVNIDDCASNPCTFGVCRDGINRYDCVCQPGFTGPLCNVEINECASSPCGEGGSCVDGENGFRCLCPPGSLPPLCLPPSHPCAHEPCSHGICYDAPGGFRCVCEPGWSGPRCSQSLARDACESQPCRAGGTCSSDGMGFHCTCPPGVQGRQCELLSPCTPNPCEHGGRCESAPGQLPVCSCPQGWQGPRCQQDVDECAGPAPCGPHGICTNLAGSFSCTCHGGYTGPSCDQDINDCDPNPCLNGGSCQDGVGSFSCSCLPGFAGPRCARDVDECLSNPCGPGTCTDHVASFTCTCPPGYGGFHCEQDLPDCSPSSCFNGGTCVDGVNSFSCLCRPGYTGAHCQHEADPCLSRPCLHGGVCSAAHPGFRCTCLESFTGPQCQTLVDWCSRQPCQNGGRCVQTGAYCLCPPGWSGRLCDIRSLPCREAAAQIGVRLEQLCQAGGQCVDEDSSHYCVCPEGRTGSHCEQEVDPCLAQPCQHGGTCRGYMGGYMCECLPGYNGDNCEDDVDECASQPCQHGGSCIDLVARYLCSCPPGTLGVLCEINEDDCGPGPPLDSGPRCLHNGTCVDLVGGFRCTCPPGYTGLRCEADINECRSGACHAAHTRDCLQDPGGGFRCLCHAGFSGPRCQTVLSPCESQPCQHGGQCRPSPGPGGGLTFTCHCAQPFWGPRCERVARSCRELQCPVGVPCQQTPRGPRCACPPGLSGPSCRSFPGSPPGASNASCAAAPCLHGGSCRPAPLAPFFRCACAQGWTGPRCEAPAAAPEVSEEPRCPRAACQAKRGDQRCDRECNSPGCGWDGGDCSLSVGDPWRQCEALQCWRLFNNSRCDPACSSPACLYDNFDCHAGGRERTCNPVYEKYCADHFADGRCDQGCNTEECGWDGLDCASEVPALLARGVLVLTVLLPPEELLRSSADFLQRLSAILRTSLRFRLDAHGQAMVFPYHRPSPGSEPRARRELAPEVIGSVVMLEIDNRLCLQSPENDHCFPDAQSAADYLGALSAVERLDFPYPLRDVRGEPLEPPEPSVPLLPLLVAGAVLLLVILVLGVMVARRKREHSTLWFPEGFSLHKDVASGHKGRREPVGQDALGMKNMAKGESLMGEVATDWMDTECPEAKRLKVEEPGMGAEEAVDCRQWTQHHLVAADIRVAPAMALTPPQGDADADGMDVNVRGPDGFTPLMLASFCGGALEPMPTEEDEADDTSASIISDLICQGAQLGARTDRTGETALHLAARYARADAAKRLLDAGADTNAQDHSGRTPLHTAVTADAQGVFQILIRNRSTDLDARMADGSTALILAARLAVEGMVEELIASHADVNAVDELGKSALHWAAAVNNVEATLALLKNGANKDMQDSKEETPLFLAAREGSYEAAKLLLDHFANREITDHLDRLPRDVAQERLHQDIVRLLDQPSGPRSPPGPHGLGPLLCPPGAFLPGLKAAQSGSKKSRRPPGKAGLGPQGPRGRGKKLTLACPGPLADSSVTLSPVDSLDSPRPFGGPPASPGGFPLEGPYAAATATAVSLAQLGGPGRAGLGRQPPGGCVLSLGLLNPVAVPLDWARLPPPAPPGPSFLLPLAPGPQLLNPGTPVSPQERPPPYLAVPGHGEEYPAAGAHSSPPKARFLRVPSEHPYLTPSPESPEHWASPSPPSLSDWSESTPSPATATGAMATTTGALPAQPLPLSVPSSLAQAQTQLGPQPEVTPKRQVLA
Chain of Pro-neuregulin-1, membrane-bound isoform (Homo sapiens) (Q02297 whole entry, looked up, the tested form may be a part, canonical isoform): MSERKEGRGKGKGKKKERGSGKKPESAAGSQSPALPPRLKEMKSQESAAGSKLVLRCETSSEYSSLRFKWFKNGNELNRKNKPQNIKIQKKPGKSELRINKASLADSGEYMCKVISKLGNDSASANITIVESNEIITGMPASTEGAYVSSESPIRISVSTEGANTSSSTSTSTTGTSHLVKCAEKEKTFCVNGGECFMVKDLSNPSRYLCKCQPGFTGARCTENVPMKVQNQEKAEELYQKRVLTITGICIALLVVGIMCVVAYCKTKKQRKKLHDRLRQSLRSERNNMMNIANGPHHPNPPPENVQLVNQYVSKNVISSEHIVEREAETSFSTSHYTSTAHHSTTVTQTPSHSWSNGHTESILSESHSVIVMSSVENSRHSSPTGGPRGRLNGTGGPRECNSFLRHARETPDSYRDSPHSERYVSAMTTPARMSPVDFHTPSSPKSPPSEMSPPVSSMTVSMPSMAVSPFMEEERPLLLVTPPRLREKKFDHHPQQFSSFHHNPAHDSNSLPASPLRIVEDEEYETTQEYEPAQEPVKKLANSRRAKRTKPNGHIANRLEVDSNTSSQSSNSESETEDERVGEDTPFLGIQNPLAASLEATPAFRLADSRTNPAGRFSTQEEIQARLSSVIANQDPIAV
Chain of Torsin-1A-interacting protein 2 (Homo sapiens) (Q8NFQ8 whole entry, looked up): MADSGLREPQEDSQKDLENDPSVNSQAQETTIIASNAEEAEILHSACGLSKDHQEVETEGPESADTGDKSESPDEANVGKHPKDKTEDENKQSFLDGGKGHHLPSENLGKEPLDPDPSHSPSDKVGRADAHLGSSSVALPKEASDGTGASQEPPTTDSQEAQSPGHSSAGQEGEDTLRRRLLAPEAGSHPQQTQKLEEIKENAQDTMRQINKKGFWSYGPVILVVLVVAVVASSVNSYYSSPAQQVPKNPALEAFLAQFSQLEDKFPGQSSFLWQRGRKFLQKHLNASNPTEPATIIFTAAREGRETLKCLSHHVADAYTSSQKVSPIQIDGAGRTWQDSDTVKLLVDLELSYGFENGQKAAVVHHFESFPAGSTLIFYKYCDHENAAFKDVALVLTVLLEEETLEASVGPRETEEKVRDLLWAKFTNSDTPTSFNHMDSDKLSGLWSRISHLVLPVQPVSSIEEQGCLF

With `COC(=O)[C@@]1(Cc2ccccc2N=[N+]=[N-])COC(c2ccc(OCCCO)cc2)=N1`, the composite z-score in [1] is 1.34; in assay [2], 2.03; in assay [3] it was -0.0706; in assay [4] it was -0.282; in [5] it was 0.0164; in assay [6] it was 1.24. Moreover, the composite z-score in assay [7] was determined as 1.21; in assay [9] it was 0.498; in assay [10], 0.0176; in assay [11], 1.24; in [15], 2.08; in assay [17] it was 0.137. Further, the values for the composite z-score in assay [18], in assay [19] and in assay [20] were -0.353, 0.0418 and -0.0762, respectively. For the same compound, the z-score in assay [8] was -0.904 (inactive); in assay [12] it was -1.33 (inactive); in [13], -11 (active); in assay [14] it was -1.99 (inactive); in assay [16] it was -0.574 (inactive).
In the case of `COC(=O)c1ccc(OC)c(/C=C\CC(OC(C)=O)c2ccccc2)c1` (stereo not given), the composite z-score was 0.428 in assay [1]; -0.284 in assay [2]; -0.138 in [3]; 0.229 in [4]; 1.2 in [5]; 0.993 in assay [6]. The composite z-score was 0.971 in [7]; -0.405 in assay [9]; 0.206 in [10]; 0.31 in [11]; 0.879 in [15]; -0.208 in assay [17]. The composite z-score in assay [18] was 0.0928; in assay [19], 0.275; in [20], -0.115. Further, the z-score was -1.21 (inactive) in [8]; -1.71 (inactive) in [12]; -1.34 (inactive) in assay [13]; -0.0987 (inactive) in assay [14]; 0.759 (inactive) in assay [16].
For the compound `COC(=O)C[C@H]1O[C@]2(C(=O)N(Cc3ccccc3)c3ccc(NC(C)=O)cc32)[C@@H](C)[C@@H]1[Si](C)(C)c1ccc(OC)cc1`, the composite z-score in assay [1] is -0.383; in [2] it was -0.148; in assay [3], -0.0543; in assay [4], 0.489; in [5] it was 1.12; in assay [6] it was 0.264. In addition, the composite z-score was 0.882 in [7]; 0.113 in assay [9]; -0.273 in assay [10]; 0.994 in [11]; 1.56 in assay [15]; -0.082 in assay [17]. The composite z-score in [18] was 1.09; in assay [19], 1.14; in assay [20], -0.108. Further, the z-score in [8] is -1.98 (inactive); in assay [12], 0.747 (inactive); in [13], 0.19 (inactive); in assay [14], 2.53 (inactive); in [16], 0.0208 (inactive).
`CCOC(=O)C[C@H]1[C@H](OC(=O)c2ccc(-c3ccccc3)cc2)[C@@H](NC(=O)c2ccc(-c3ccccc3)cc2)c2cc(OCCCO)ccc2N1C(=O)Cc1ccc(OC)cc1`: the composite z-score in [1] was -0.263; in assay [2], -0.0676; in assay [3], -0.0525; in assay [4], 0.0168; in assay [5], 0.306; in assay [6] it was 0.168. The composite z-score in assay [7] was -0.489; in [9] it was 0.425; in [10], -0.226; in assay [11] it was -0.007; in assay [15] it was 0.856; in assay [17], -0.0196. The composite z-score is -0.31 in assay [18], -0.166 in assay [19] and -0.0505 in [20]. Further, the z-score in assay [8] was 0.712 (inactive); in [12], -0.907 (inactive); in assay [13], 0.321 (inactive); in [14], 0.16 (inactive); in assay [16], -0.963 (inactive).
`[N-]=[N+]=NCc1ccccc1C[C@@]1(C(=O)NCC(O)CO)N=C(c2ccc(OCCCO)cc2)O[C@@H]1c1ccccc1CN=[N+]=[N-]` (stereo not given in full): the composite z-score is 0.178 in assay [1]; -0.342 in assay [2]; 0.0587 in assay [3]; 0.939 in assay [4]; 1.43 in [5]; 1.34 in assay [6]. Further, the composite z-score in assay [7] was 1.21; in assay [9] it was 0.704; in assay [10], -0.115; in assay [11] it was 1.52; in assay [15], 3.68; in assay [17], 0.0942. Further, the composite z-score is 0.875 in assay [18], 0.474 in assay [19] and -0.197 in assay [20]. The z-score in assay [8] is -0.429 (inactive); in [12], -0.235 (inactive); in assay [13], 0.648 (inactive); in [14], 1.34 (inactive); in assay [16], 0.526 (inactive).
